Drawing on article PMC7819943, “Rice protein-binding microarrays: a tool to detect cis-acting elements near promoter regions in rice”, this text covers binding signal for 43 sequences.

Whole data set: some 35,000 sequences, median “fluorescence intensity (a.u.)” near 10,000, cut for the highest 2% near 52,000. This is one part of a sample in which the highest values are shown more often than they occur.

The assay addresses T1, OsWOX13 (Oryza sativa, UniProt Q5QMM3 1-267).
T1 sequence: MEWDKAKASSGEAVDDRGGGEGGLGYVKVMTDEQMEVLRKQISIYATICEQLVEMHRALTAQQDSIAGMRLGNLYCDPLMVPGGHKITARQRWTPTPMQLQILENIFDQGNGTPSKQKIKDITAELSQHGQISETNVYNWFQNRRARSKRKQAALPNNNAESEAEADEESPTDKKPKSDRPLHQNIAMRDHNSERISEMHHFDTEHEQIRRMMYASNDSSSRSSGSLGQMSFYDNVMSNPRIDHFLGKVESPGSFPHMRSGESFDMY
The assay is described as follows: protein-binding microarray (RPBM); PBS, 2% BSA, 51.3 ng/ul salmon testes DNA, 50 uM zinc acetate, 200 nM TF, 25 C, 1 h; high values mean tight binding. The following applies: protein: recombinant; tags: N-terminal polyhistidine and DsRed monomer fusion (pET32a); label: CyDye5-dUTP incorporated in the synthesized complementary strand; 3' TTTTT single-stranded linker to array surface; dsDNA, one strand shown. The essentials:
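Transcription factors were each fused at the N-terminus to a polyhistidine tag plus DsRed and expressed in E. coli BL21-CodonPlus before Ni–NTA purification. Binding to a double-stranded custom Agilent array was carried out with 200 nM protein at 25 °C for 1 h in PBS, 2% BSA, salmon testes DNA and 50 µM zinc acetate. The binding signal is per-feature fluorescence intensity, in arbitrary units, on an Axon 4000B scanner.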
For “ATATAATTATAATTTATTTTATTGTGACTTGATTTATCATCGGAGTCACCTAGTGCAG”, the binding signal is 36400 fluorescence intensity (a.u.).
The value for “TTGTTAATTACCTTGTTTAATTAATTTCGCTAGCTTAGATCGGAGTCACCTAGTGCAG” was 44700 fluorescence intensity (a.u.).
Regarding “CTAATGAGCCTAATTAATCCATGATTAGCCTATGTGATGCCGGAGTCACCTAGTGCAG”, the binding signal was 43000 fluorescence intensity (a.u.).
The value for “TTAGCGTCTAATTATAGGATTATTTATGATAATATTCGTCCGGAGTCACCTAGTGCAG” was 5680 fluorescence intensity (a.u.); that for “CCGGATTTCAGTTATTTCCTAATTGCATTTCTATATGGACCGGAGTCACCTAGTGCAG” was 9320 fluorescence intensity (a.u.); that for “CAACGGTTAGATTAGATTGGTACTTCATGGTACATCGTGGCGGAGTCACCTAGTGCAG” was 43200 fluorescence intensity (a.u.).
With “AGGAAAATGTGGTGAGTAATTAGGTTATAATTTATTGAGTCGGAGTCACCTAGTGCAG”, the binding signal is 4100 fluorescence intensity (a.u.).
Then “GCAAATTGAATTAATTCGTGTGATATTTGTTCTGCACCGGCGGAGTCACCTAGTGCAG”, with 59500 fluorescence intensity (a.u.); and “CCATTGATTATAATTAAAGACTGTTAGGCAATTGACACAACGGAGTCACCTAGTGCAG”, with 54000 fluorescence intensity (a.u.).
Then “GACACTGGGTAAATTATTCAATTCTAACTAAATTATATGACGGAGTCACCTAGTGCAG”, with 4590 fluorescence intensity (a.u.).
Then “TCTGAGATTTATTGATTAGATTATAACGTAATCGTTGTTACGGAGTCACCTAGTGCAG”, with 29300 fluorescence intensity (a.u.).
Regarding “CTGTACTGATTGTTCACGGGTCGTTTCCGCACTATGGAACCGGAGTCACCTAGTGCAG”, the binding signal is 27900 fluorescence intensity (a.u.).
For “TCTTTGTCAATCTTGTTTGGTTGCTCAAATCTTTTGGTGGCGGAGTCACCTAGTGCAG”, the binding signal was 7260 fluorescence intensity (a.u.).
On to “AGTAATAAATTGATTGTATGTTATCTGGTGGTCTGAAACTCGGAGTCACCTAGTGCAG”, for which the binding signal was 57400 fluorescence intensity (a.u.).
Then “CATGACATCGTCATTGACCGTGTCATCGTCAAGATGGATGCGGAGTCACCTAGTGCAG”, with 4420 fluorescence intensity (a.u.).
Then “TGTAAATATATTATGATTGTAGTATAACTTATATAGTATTCGGAGTCACCTAGTGCAG”, with 10900 fluorescence intensity (a.u.); and “CAGATGTGACTGGTATATATTGAAAGGTGCGAGGCACTGGCGGAGTCACCTAGTGCAG”, with 9620 fluorescence intensity (a.u.).
The value for “TAAGGCAGAAAACCAAGGCCTTGACATTTCTTTTAGGACACGGAGTCACCTAGTGCAG” was 65000 fluorescence intensity (a.u.).
“TTATTTGCATTGATTTAATAGGGTTTACTCTTGCTTTGCACGGAGTCACCTAGTGCAG”: the binding signal is 7870 fluorescence intensity (a.u.).
Then “CCGTCGCCTGATGGAGCAGAATCGTGAAACACGTTGTAAGCGGAGTCACCTAGTGCAG”, with 57800 fluorescence intensity (a.u.); and “GTGATTGAAATGGATCCTGGTCGGAAATGAATCCTGGTCGCGGAGTCACCTAGTGCAG”, with 43700 fluorescence intensity (a.u.); and “AGAGATTATTGAATATTGTTGCGATGACTTATAATCTTATCGGAGTCACCTAGTGCAG”, with 5070 fluorescence intensity (a.u.).
For “AGAGACAGCGAATCAATTAGCCAATGCTAATAATTTATAACGGAGTCACCTAGTGCAG”, the binding signal is 8160 fluorescence intensity (a.u.).
As for “AGCCTAATTAATCCGTCATTAGCAAATATTTACTGTAGCACGGAGTCACCTAGTGCAG”, the binding signal was 28400 fluorescence intensity (a.u.).
Then “ACTCATGCTTACTTGATTGATAGTGGAAGAACCTTTTCTTCGGAGTCACCTAGTGCAG”, with 28200 fluorescence intensity (a.u.); and “TTCGTTCATCATCAATCAAAACATGGGACTATAAGGATTTCGGAGTCACCTAGTGCAG”, with 7300 fluorescence intensity (a.u.).
Then “TCAGATTAGTTGACTAGCAAGCTACTCCTAGTACAGGTTACGGAGTCACCTAGTGCAG”, with 6290 fluorescence intensity (a.u.).
In the case of “TGTTTTCCTAAGTGATTGGTGGGAAACCTCGTAGGATAAGCGGAGTCACCTAGTGCAG”, the binding signal was 9180 fluorescence intensity (a.u.).
The value for “GAAAATGACCAAATTATGAAAACATCCAGGCAATGGATCTCGGAGTCACCTAGTGCAG” was 3240 fluorescence intensity (a.u.); that for “AGATAATTTGTGATTGATGTCATAGTAGTAGAGAAAACCACGGAGTCACCTAGTGCAG” was 46800 fluorescence intensity (a.u.); that for “TCCTCAATTAATTGCTGATCCTAATGCAGAGTTTCAGGTGCGGAGTCACCTAGTGCAG” was 35500 fluorescence intensity (a.u.).
Turning to “CTCTGTAACTATATAATTTCGTGCCAGATCGAAACTATGTCGGAGTCACCTAGTGCAG”, the binding signal is 4040 fluorescence intensity (a.u.).
The value for “ATTTAACGTCATTTATAAACATATACTAGATACTAGTAATCGGAGTCACCTAGTGCAG” was 3890 fluorescence intensity (a.u.); that for “TTAAAATTTATATGTTAAATTATAGTGGTTTAAAATTTCACGGAGTCACCTAGTGCAG” was 8530 fluorescence intensity (a.u.).
The value for “AGCCTAATTAATCCGTCATCAGCAAATGTTTATTGTAGCACGGAGTCACCTAGTGCAG” was 29700 fluorescence intensity (a.u.); that for “CTTGATTGACGACCATCTCGTGGTTACCAATTCCATCACCCGGAGTCACCTAGTGCAG” was 60000 fluorescence intensity (a.u.).
Then “AGGTGGCCCCATTAATTGATGATGAAATGCAAACCTAAATCGGAGTCACCTAGTGCAG”, with 9480 fluorescence intensity (a.u.).
In the case of “TGTGATTAAATGATTCCTCCAGTGCTATATGCCTATATAACGGAGTCACCTAGTGCAG”, the binding signal is 17500 fluorescence intensity (a.u.).
Then “ACTATTCTATTATGATGATTAGGCTGTTATTGGTTGAAGTCGGAGTCACCTAGTGCAG”, with 7170 fluorescence intensity (a.u.).
For the sequence “CTAAATTGATTATACATGATTTAGAGTTAGTAGTTAGCTACGGAGTCACCTAGTGCAG”, the binding signal was 59600 fluorescence intensity (a.u.).
The value for “TTCCTTTGATTGATCATGAGGTGGGCTGGGGCTGAGATGGCGGAGTCACCTAGTGCAG” was 59400 fluorescence intensity (a.u.); that for “CCGAATTTCTATTATTTCTTAATTGTATTTCTATATGGACCGGAGTCACCTAGTGCAG” was 7410 fluorescence intensity (a.u.).
Then “GTATTAATCACATTTCATTTCAACTTTTGATTCTGATATGCGGAGTCACCTAGTGCAG”, with 5200 fluorescence intensity (a.u.).
